Laboratory results taken from PubChem BioAssay (Tox21).
Inconclusive results are not listed. Activity calls are given as the source filed them. Unless noted, calls follow the shape of the dose curve; as a rule, active = well fitted curve in the direction sought with a large enough effect in the repeat runs; inconclusive = weak or mixed curves; inactive = no such curve, though single readings can be large; an effect the other way counts as inactive or inconclusive.

Columns and labels:
[1] = qHTS assay to identify small molecule antagonists of the retinoid acid receptor (RAR) signaling pathway - cell viability counter screen (AID 1159551); also: nearly all actives have a fitted effect of over 35% in size; also: potency is read from the fitted curve at half-maximal effect
Method in brief: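 C3RL4 RARE-luciferase line; cpds + retinol 1 uM final, 6 h, 37 C/5% CO2; CellTiter-Glo ATP luminescence, 30 min RT.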

[2] = qHTS assay to identify small molecule antagonists of the retinoic acid receptor (RAR) signaling pathway (AID 1159552; also: nearly all actives have a fitted effect of over 50% in size; also: potency is read from the fitted curve at half-maximal effect)
Method in brief: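 Quantitative HTS in C3RL4 RARE-luciferase reporter cells. Compounds were added with 1 uM (final) retinol; luminescence was read after 6 hr.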

[3] = qHTS assay to identify small molecule agonists of the retinoic acid receptor (RAR) signaling pathway (AID 1159553); also: potency is read from the fitted curve at half-maximal effect
Method in brief: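 RARE-luc C3RL4 cells; overnight attachment 37 C/5% CO2; compound (DMSO) 6 hr; luciferase reagent, 30 min RT; luminescence read-out.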

[4] = molecular target: Luciferin 4-monooxygenase (Photinus pyralis) (UniProt P08659); assay: qHTS assay to identify small molecule inhibitors of firefly luciferase (AID 1224835); also: nearly all actives have a fitted effect of over 25% in size; also: potency is read from the fitted curve at half-maximal effect
Method in brief: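 Biochemical qHTS: compounds run as interplate titrations against purified firefly enzyme, with D-luciferin and ATP each at its KM concentration. Light output recorded by CCD imaging.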

[5] = qHTS assay to identify small molecule agonists of the constitutive androstane receptor (CAR) signaling pathway - cell viability counter screen (AID 1224836); also: nearly all actives have a fitted effect of over 45% in size; also: potency is read from the fitted curve at half-maximal effect
Method in brief: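 Counter screen multiplexed with the CAR reporter readout: HepG2 cells co-transfected with hCAR and the CYP2B6-2.2kb construct receive a 15-concentration compound series and 0.75 uM PK11195 (final), then CellTiter-Fluor fluorescence is read after 23 h.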

[6] = qHTS assay to identify small molecule antagonists of the constitutive androstane receptor (CAR) signaling pathway - cell viability counter screen (AID 1224837); also: nearly all actives have a fitted effect of over 45% in size; also: potency is read from the fitted curve at half-maximal effect
Method in brief: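 Read-out: CellTiter-Fluor fluorescence after 23 hr at 37 C/5% CO2. Cells: HepG2 double-stable for hCAR and CYP2B6-2.2kb. Compounds tested at 15 concentrations in the presence of CITCO, final concentration 50 nM.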

[7] = molecular target: Nuclear receptor subfamily 1 group I member 3 (Homo sapiens) (UniProt Q14994); assay: qHTS assay to identify small molecule agonists of the constitutive androstane receptor (CAR) signaling pathway (AID 1224839); also: nearly all actives have a fitted effect of over 15% in size; also: potency is read from the fitted curve at half-maximal effect
Method in brief: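 A 15-concentration quantitative screen uses HepG2 cells co-transfected stably with human CAR and CYP2B6-2.2kb reporter. Treatment lasts 24 h with 0.75 uM PK11195 final present; ONE-Glo luminescence is the signal.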

[8] = qHTS assay to identify small molecule antagonists of the estrogen related receptor signaling pathway with the pleiotropic PPARgamma coactivator (PGC) from Tox21 10K library - cell viability counter screen (AID 1224840; active = well fitted cell-killing curve with a large enough effect in the repeat runs, not every such curve was filed as active; also: nearly all actives have a fitted effect of over 40% in size; also: potency is read from the fitted curve at half-maximal effect)
Method in brief: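 Fluorescence read-out of CellTiter-Fluor viability reagent, added after cells had been exposed to compound in DMSO for 17.5 h at 37 C; 30 min development at 37 C/5% CO2. Cells: PGC/ERR line, 2,000/well.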

[9] = qHTS assay to identify small molecule agonists of the RXR signaling pathway - cell viability counter screen (AID 1159529); also: nearly all actives have a fitted effect of over 50% in size; also: potency is read from the fitted curve at half-maximal effect
Method in brief: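 Cell viability is measured by CellTiter-Glo luminescence, 30 min at room temperature, in wells already read for beta-lactamase. Engineered HEK 293T cells (RXR-alpha-UAS-bla) are dosed 16 hr at 37 C. Tetraoctyl ammonium bromide serves as positive control.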

[10] = molecular target: Nuclear receptor subfamily 1 group I member 3 (Homo sapiens) (UniProt Q14994); assay: qHTS assay to identify small molecule antagonists of the constitutive androstane receptor (CAR) signaling pathway (AID 1224838);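 also: HepG2 cells stably expressing hCAR with CYP2B6 luciferase reporter stimulated by CITCO; nearly all actives have a fitted effect of over 40% in size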; also: potency is read from the fitted curve at half-maximal effect
Method in brief: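 Read-out: ONE-Glo luciferase luminescence after 30 min at room temperature. HepG2-CYP2B6-hCAR double-stable cells, compounds in 15-point titration plus 50 nM CITCO final, 24 h at 37 C/5% CO2.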

[11] = qHTS assay to identify small molecule antagonists of the estrogen related receptor signaling pathway with the pleiotropic PPARgamma coactivator (PGC) from Tox21 10K library (AID 1224841; call rule not given here; also: actives are mostly falling curves and most rising ones were filed inactive; nearly all actives have a fitted effect of over 50% in size; also: potency is read from the fitted curve at half-maximal effect)
Method in brief: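 Luminescence read-out (One-Glo luciferase reagent, 30 min at room temperature) from PGC/ERR cells exposed to DMSO-dissolved test compounds for 18 h at 37 C; cells, 2,000 per well, had been preincubated 6 h before compound transfer.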

[12] = qHTS assay to identify small molecule agonists of the estrogen related receptor signaling pathway with the pleiotropic PPARgamma coactivator (PGC) from Tox21 10K library (AID 1224842); also: nearly all actives have a fitted effect of over 15% in size
Method in brief: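 PGC/ERR reporter cell line, 2,000 cells per well, incubated 6 h at 37 C before 23 nL compound in DMSO was added. After 18 h at 37 C, One-Glo luminescence read following 30 min at room temperature.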

[13] = molecular target: Thyrotropin receptor (Homo sapiens) (UniProt P16473); assay: qHTS assay to identify small molecule agonists of the thyroid stimulating hormone receptor (TSHR) signaling pathway (AID 1224843; calls by dose curve; also: nearly all actives have a fitted effect of over 45% in size; also: potency is read from the fitted curve at half-maximal effect)
Method in brief: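 Agonist-mode screen: TSHR HEK293 cells received test chemicals for half an hour at room temperature, then HTRF cAMP detection reagents for one hour prior to fluorescence measurement. Each chemical ran as a 15-concentration series, triplicated.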

[14] = qHTS assay to identify small molecule antagonists of the estrogen related receptor (ERR) signaling pathway from Tox21 library - cell viability counter screen (AID 1224834); also: nearly all actives have a fitted effect of over 30% in size; also: potency is read from the fitted curve at half-maximal effect
Method in brief: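 Multiplexed viability counter screen in ERR cells: 17.5 h compound exposure at 37 C, CellTiter-Fluor added, 30 min at 37 C/5% CO2, fluorescence read.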

[15] = qHTS assay to identify small molecule antagonists of the estrogen related receptor (ERR) signaling pathway - cell viability counter screen (AID 1224818); also: series mostly up to about 46 µM
Method in brief: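 Fluorescence from CellTiter-Fluor, read 30 min after reagent addition at 37 C, measured viability of ERR cells exposed to compounds for 17.5 h. Cells had settled 6 h before dosing.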

[16] = qHTS assay to identify small molecule agonists of the estrogen related receptor (ERR) signaling pathway (AID 1224820)
Method in brief: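 An ERR cell line provided by NTP was seeded at 2,000 cells per well and allowed to settle for 6 h before compounds in DMSO were added. After 18 h at 37 C, luciferase activity was measured by One-Glo luminescence.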

[17] = qHTS assay to identify small molecule antagonists of the estrogen related receptor signaling pathway with the pleiotropic PPARgamma coactivator (PGC) cell viability counter screen (AID 1224822; also: series mostly up to about 46 µM)
Method in brief: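 Fluorescence read-out of CellTiter-Fluor after 30 min at 37 C; PGC/ERR cells, 2,000 per well, had been exposed to DMSO-dissolved compounds for 17.5 h following a 6 h pre-incubation.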

[18] = qHTS assay to identify small molecule agonists of the estrogen related receptor signaling pathway with the pleiotropic PPARgamma coactivator (PGC) (AID 1224823)
Method in brief: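 Compounds dissolved in DMSO are added by pin tool to PGC/ERR cells that have settled for 6 h, and incubation continues 18 h at 37 C. Reporter output is measured as One-Glo luminescence.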

Measured: Potency

Chain of Thyrotropin receptor (Homo sapiens) (P16473 whole entry, looked up): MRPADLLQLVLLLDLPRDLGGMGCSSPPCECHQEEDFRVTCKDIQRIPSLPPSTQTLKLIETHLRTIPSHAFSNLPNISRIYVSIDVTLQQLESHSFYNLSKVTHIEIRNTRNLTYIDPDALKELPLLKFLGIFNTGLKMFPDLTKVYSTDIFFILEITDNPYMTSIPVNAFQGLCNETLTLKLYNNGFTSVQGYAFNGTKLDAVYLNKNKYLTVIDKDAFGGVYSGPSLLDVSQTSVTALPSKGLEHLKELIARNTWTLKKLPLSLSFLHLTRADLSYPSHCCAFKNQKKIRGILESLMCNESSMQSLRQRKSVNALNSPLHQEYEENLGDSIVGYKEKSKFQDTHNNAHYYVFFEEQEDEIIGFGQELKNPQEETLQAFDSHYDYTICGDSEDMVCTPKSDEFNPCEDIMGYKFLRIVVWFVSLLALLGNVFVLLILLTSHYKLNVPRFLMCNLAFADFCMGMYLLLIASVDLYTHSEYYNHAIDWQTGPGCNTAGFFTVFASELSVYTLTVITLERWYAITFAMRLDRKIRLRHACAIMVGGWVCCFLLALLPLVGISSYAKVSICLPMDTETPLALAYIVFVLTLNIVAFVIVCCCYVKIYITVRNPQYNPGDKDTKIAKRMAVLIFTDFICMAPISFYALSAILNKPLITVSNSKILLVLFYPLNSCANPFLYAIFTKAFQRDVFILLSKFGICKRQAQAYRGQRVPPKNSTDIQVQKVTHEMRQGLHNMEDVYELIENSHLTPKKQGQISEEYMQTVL
Chain of Nuclear receptor subfamily 1 group I member 3 (Homo sapiens) (Q14994 whole entry, looked up): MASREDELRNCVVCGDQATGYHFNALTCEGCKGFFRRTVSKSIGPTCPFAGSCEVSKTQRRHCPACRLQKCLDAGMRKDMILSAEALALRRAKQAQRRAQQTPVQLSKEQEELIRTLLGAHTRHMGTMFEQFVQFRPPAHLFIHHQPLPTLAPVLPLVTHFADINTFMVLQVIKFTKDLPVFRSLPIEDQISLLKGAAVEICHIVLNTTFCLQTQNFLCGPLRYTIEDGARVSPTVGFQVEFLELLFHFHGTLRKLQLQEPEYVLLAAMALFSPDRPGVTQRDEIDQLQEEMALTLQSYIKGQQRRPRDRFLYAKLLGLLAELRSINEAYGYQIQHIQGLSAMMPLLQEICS
Chain of Luciferin 4-monooxygenase (Photinus pyralis) (P08659 whole entry, looked up): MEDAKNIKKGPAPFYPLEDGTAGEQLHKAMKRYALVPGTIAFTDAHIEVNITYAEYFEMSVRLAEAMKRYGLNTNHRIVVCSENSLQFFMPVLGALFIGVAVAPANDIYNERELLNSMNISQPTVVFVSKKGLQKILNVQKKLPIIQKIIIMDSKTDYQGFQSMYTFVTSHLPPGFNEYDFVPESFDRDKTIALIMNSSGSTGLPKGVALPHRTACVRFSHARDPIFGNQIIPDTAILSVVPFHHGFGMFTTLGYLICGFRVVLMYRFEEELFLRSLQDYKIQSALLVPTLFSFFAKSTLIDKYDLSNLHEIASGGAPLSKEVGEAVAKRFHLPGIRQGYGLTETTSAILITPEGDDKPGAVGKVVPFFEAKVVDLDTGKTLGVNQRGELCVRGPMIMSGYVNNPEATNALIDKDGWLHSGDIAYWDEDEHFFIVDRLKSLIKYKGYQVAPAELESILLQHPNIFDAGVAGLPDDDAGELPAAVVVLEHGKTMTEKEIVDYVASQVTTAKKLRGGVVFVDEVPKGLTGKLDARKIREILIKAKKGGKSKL

BrC(Br)C(Br)(Br)Br
inactive: [1] | [3] | [5] | [6] | [7] | [8]
active: [2] 30.8 µM | [4] 22.6 µM

COc1cccc2c1C(=O)c1c(O)c3c(c(O)c1C2=O)C[C@@](O)(C(=O)CO)CC3OC1CC(N2CCOC(OC)C2)C(O)C(C)O1 (stereo not given in full)
active: [2] 0.106 µM | [5] 0.119 µM | [6] 0.106 µM | [10] 0.0298 µM | [11] 0.266 µM
inactive: [9] | [7] | [8] | [12] | [13]

Cc1cc(C(C)(C)c2cc(C)c(O)c(C)c2)cc(C)c1O
active: [9] 47.4 µM | [2] 52.7 µM | [14] 41.8 µM | [7] 4.69 µM | [13] 33.2 µM
inactive: [4] | [10] | [12]

Nc1ccccc1C(=O)Oc1ccc2ccccc2c1
active: [3] 0.193 µM | [4] 1.78 µM | [7] 54.5 µM
inactive: [1] | [2] | [14] | [5] | [6] | [10] | [8] | [13]

Oc1c(Cl)c(Cl)cc(Cl)c1Cl
active: [2] 66.7 µM | [4] 87 µM | [11] 53 µM
inactive: [1] | [3] | [6] | [7] | [12] | [13]

Nc1ccccc1C(=O)OC/C=C/c1ccccc1
inactive: [1] | [2] | [5] | [6] | [10] | [8] | [13]
active: [3] 1.22 µM | [4] 31.8 µM | [7] 48.7 µM

O=[N+]([O-])c1cc(C(F)(F)F)c(Cl)c([N+](=O)[O-])c1Cl
active: [1] 48.6 µM | [14] 54.5 µM | [4] 79.6 µM | [5] 43.3 µM | [6] 27.3 µM | [8] 48.6 µM
inactive: [12]

C[C@]12Cc3nonc3C[C@@H]1CC[C@@H]1[C@@H]2CC[C@@]2(C)[C@H]1CC[C@]2(C)O
active: [14] 29.8 µM
inactive: [1] | [3] | [4] | [5] | [6] | [12] | [13]

CCOC(=O)OC1=C(c2cc(C)ccc2C)C(=O)NC12CCC(OC)CC2 (stereo not given)
inactive: [1] | [3] | [14] | [4] | [6] | [10] | [7] | [8]

CC(=[OH+])/C=C(/C)[O-].CC(=[OH+])/C=C(\C)[O-].CC(=[OH+])/C=C(\C)[O-].[Al]
inactive: [1] | [14] | [5] | [6] | [8]
active: [4] 71 µM

N#CCCO
inactive: [1] | [14] | [4] | [5] | [6] | [8]

C[C@]12CC[C@@H]3c4ccc(OC(=O)N(CCCl)CCCl)cc4CC[C@H]3[C@@H]1CC[C@@H]2O
inactive: [1] | [14] | [4] | [5] | [6] | [10] | [7] | [8] | [12] | [13]

ClC1=C(Cl)[C@]2(Cl)[C@@H]3[C@@H]4C[C@@H]([C@H]5O[C@@H]45)[C@@H]3[C@@]1(Cl)C2(Cl)Cl
active: [1] 61.1 µM | [2] 27.3 µM | [14] 54.5 µM | [8] 61.1 µM | [11] 61.1 µM | [13] 1.93 µM
not listed: [3] | [7] | [9] | [10]
inactive: all other assays above

S=C(SSC(=S)N1CCCCC1)N1CCCCC1
active: [14] 0.531 µM | [4] 1.74 µM | [5] 0.841 µM | [6] 0.335 µM | [10] 0.376 µM
inactive: [1] | [7] | [12] | [13]

CCCCOP(=O)(CCCC)OCCCC
inactive: [1] | [2] | [14] | [4] | [5] | [6] | [10] | [8] | [12]

COc1ccc(/C(=C/C(=O)N2CCOCC2)c2ccc(Cl)cc2)cc1OC
not listed: [2] | [9] | [14] | [15] | [16] | [17] | [18]
inactive: all other assays above

Cc1cc(C(F)(C(F)(F)F)C(F)(F)F)ccc1NC(=O)c1cccc(I)c1C(=O)NC(C)(C)CS(C)(=O)=O
inactive: [1] | [3] | [14] | [4] | [5] | [6] | [7] | [8] | [12] | [13]

CN(C)CCc1c[nH]c2ccc(O)cc12
inactive: [1] | [2] | [14] | [4] | [5] | [6] | [10] | [7] | [8] | [13]

O=[N+]([O-])c1ccc2ccc3cccc4ccc1c2c34
inactive: [1] | [3] | [4] | [5] | [6] | [7] | [8]
active: [10] 4.85 µM

Nc1c(Oc2ccccc2)cc(O)c2c1C(=O)c1ccccc1C2=O
active: [4] 3.09 µM | [7] 6.68 µM
inactive: [1] | [2] | [5] | [6] | [8]

Oc1c(Br)c(Br)c(Br)c(Br)c1Br
inactive: [1] | [3] | [7]

c1cc[c]([Sb]([c]2ccccc2)[c]2ccccc2)cc1
active: [2] 61.1 µM | [7] 15.4 µM
inactive: [1] | [14] | [4] | [5] | [6] | [13]
